Compounds with a hit are over-represented: about 4% of the library has one in this group of screens.
Wnt act – activates Wnt/beta-catenin signaling in a reporter cell assay; activator, plate reader; AID 743398; activation, % at 9.35 µM; 1.2% of 300,000 active; in the data active = activation above about 30%, passing the limit was not always enough;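 also: 0% = neutral control wells and 100% = positive control wells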
MITF TRPM1 HTS – activators of MITF-driven TRPM1 promoter activity in SK-MEL-5 cells. activation, % at 12.5 µM. SK-MEL-5 TRPM1-promoter luciferase, 24 h; % of positive control, neutral wells = 0. 0.75% of 300,000 active;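 active = mean activation of at least 80% with every replicate also reaching 80%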;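 also: 0% = neutral control wells and 100% = parthenolide positive control wells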
EWS-Fli inh – inhibitors of EWS/Fli oncoprotein transcriptional activity. A673 NR0B1-luciferase reporter, viability-normalised. inhibition, % at 12.6 µM. 0.67% of 350,000 active;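 active = mean inhibition of at least 50% after viability correction, with every replicate also passing that limit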;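 also: firefly luciferase signal divided by Alamar Blue viability fluorescence both relative to DMSO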
PAX8 inh HTS – inhibitors of PAX8 transcriptional activity in RMG-I cells; 1.2% of 360,000 active; RMG-I TPO-luciferase reporter, SteadyGlo, 24 h; inhibition, % at 12.6 µM;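 active = mean replicate inhibition at least 60% with every replicate also reaching 60%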;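 also: luciferase light reporting Pax8 driven TPO promoter activity; plate controls were median of neutral control wells for no effect and mitoxantrone controls for full effect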
TRPM1 prom inh – inhibitors of MITF-driven TRPM1 promoter in melanoma cells | SK-MEL-5 TRPM1 promoter luciferase, 24 h | inhibition, % at 12.5 µM | 0.83% of 330,000 active | AID 488899;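 active = mean inhibition across replicates of 60% or more, whatever share of single replicates reaches that level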
esBAF inh – blocks esBAF chromatin remodeling in mouse ES cells. reporter increase, % at 12.5 µM. 2% of 350,000 active. Bmi1-luciferase knock-in reporter, 24 h; 100% = twice the neutral-well signal; in the data active = activation above about 40%;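 also: 0% = median of the plate's neutral control wells and 100% = double that signal; a rise in the Bmi1 reporter signal indicates esBAF inhibition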
The depositor's hits bear a star; ? = inconclusive; / = no result given.

SMILES	Wnt act	MITF TRPM1 HTS	EWS-Fli inh	PAX8 inh HTS	TRPM1 prom inh	esBAF inh
NC(=O)C1CCN(c2nc(-c3cccc(Cl)c3)cs2)CC1	13.4	46.0	-63.1	-272.3	-39.6	48.9*
CO[C@@H]1CN(C)C(=O)c2cc(NC(C)=O)ccc2OC[C@H](C)N(C(=O)C2CCCCC2)C[C@@H]1C	/	/	-0.9	5.5	/	-0.5
C[C@@H]1CN([C@@H](C)CO)C(=O)Cc2cc(NC(=O)Nc3ccc(C(F)(F)F)cc3)ccc2O[C@@H]1CN(C)S(=O)(=O)c1cn(C)cn1	/	/	22.8	10.3	/	-0.2
COC(=O)C1=C(C)N(Cc2ccc(C(F)(F)F)cc2)C(=NCc2ccccc2)NC1c1ccccc1 (stereo not drawn)	-19.5	/	36.8	12.5	/	/
c1ccc(CCNc2ccccn2)nc1	6.6	45.0	-16.8	-31.7	-38.4	/
CC(C)c1ccc(C(C(C(=O)c2ccccc2)N2CCOCC2)N2CCOCC2)cc1 (stereo not drawn)	9.0	28.0	-129.2	-121.8	-21.5	46.5*
Cc1nc(-c2ccc(C(=O)Nc3ccccc3F)cc2)cs1	-25.9	-45.5	61.1*	-3.6	49.1	-82.2
CNC(=O)C1=C[C@@H](c2ccc(OC)cc2)C[C@@H](OCCCCO)O1	/	/	4.4	0.3	/	/
CC(=O)c1sc(NCc2ccc(C)cc2)nc1C	19.2	?	-83.5	-169.7	-86.9	52.6*
Cc1cc(=O)oc2cc(NC(=O)c3cccc(S(=O)(=O)N(C)C)c3)ccc12	28.1	139.2*	-144.1	-145.6	-136.9	39.7
CN1c2ccc(Br)cc2[C@H]2[C@H](CCN2C(=O)C2CCCC2)[C@H]1CO	/	/	-7.3	/	/	/
O=C(Nc1ccc(-c2nc3ccccc3o2)cc1)C1CCCO1 (stereo not drawn)	/	36.0	/	/	-37.7	-49.3
COc1ccc(NC(=O)Nc2ccc3c(c2)CC(=O)N([C@H](C)CO)C[C@H](C)[C@@H](CN(C)Cc2ccc(Oc4ccccc4)cc2)O3)cc1	/	/	5.1	69.2*	/	-2.3
COc1ccc(NC(=O)N(C)C[C@@H]2Oc3ccc(NS(C)(=O)=O)cc3CC(=O)N([C@H](C)CO)C[C@@H]2C)cc1	/	/	-10.2	-16.1	/	6.8
Cc1ccc(Sc2ncccc2N)cc1	7.2	/	-12.0	-29.7	/	/
CC(C)(CO)NC(=O)c1ccc2nc(Cc3cccc(Cl)c3)oc2c1	0.7	/	-55.2	-36.6	-74.6	42.7*
Brc1ccsc1/C=N/Nc1ccccc1	41.2*	/	-83.3	-41.7	-53.4	/
O=C(CSc1cn(CC(=O)N2CCOCC2)c2ccccc12)N1CCOCC1	5.6	-8.0	/	-15.8	10.9	2.7
C[C@H](CO)N1C[C@H](C)[C@@H](CN(C)S(=O)(=O)c2ccc(F)cc2)OCCCC[C@H](C)Oc2ccc(NC(=O)CCC(F)(F)F)cc2C1=O	/	/	-2.1	-6.2	/	-2.7
O=C1C=CC(=O)c2c(O)c(N3CCN(CCOCCO)CC3)c(Br)c(O)c21	-0.7	-95.3	?	97.4*	96.6*	/
O=C(/C=C/Nc1cccc([N+](=O)[O-])c1)c1cccs1	/	/	/	/	-17.2	73.2*
O=S1(=O)Nc2c(ccc3cccnc23)-c2ccccc21	/	-76.2	/	/	76.6*	-21.4
COC(=O)CCCNC(=O)c1ccc2oc(CCCc3ccccc3)nc2c1	5.9	24.3	-54.7	-51.7	-31.2	38.5
